Reference: PubChem BioAssay (NCATS)
Results filed as inconclusive are left out. Calls of active or inactive are those of the source. The call rests on the fitted dose curve; in most records, active means well fitted inhibition curve with a large enough effect in the repeat runs; inconclusive means weak or mixed curves; inactive means flat fitted curve, though single readings scatter.

molecular target: Cytochrome P450 2D6 (Homo sapiens) (UniProt P10635); assay: Cytochrome P450 family 2 subfamily D member 6 (CYP2D6) small molecule antagonists: luciferase biochemical (cell-free) qHTS assay (AID 1645840); details: P450-Glo CYP2D6 enzyme, luciferin luminescence, 1 h; series mostly up to 57.4 µM; activity change, negative = inhibition: at the top concentration; further: nearly all actives have a fitted effect of over 55% in size
In short: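 P450-Glo luminescent screen: recombinant CYP2D6 enzyme–proluciferin substrate mix preincubated with compound 10 min at room temperature, then NADPH regeneration added for 1 h at room temperature. Detection reagent added for 20 min; luciferin light read as relative luminescence units.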
On the % scale 0 is the no-effect control and ±100 the full control effect; potency means the concentration at half of the fitted maximal effect.

Cytochrome P450 2D6 (Homo sapiens), sequence (P10635 whole entry, looked up): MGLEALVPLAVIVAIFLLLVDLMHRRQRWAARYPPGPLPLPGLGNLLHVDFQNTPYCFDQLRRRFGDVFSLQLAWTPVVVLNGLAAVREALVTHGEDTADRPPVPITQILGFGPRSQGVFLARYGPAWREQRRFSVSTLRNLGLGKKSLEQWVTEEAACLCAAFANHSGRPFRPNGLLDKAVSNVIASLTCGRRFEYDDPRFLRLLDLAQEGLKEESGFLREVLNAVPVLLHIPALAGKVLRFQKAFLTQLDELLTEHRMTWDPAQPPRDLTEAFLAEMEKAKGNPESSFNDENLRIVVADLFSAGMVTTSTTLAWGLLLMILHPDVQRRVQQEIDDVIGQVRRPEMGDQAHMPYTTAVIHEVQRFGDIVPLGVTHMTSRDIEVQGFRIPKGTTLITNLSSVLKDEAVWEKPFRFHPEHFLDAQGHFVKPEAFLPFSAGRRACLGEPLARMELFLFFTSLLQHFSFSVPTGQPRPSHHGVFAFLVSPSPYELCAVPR

Structure (SMILES)	activity change, negative = inhibition	Potency
O=S(=O)(O)Oc1ccc(C(c2ccc(OS(=O)(=O)O)cc2)c2ccccn2)cc1	0.705% (inactive)	–
O=C1c2ccc(Nc3ccc(F)cc3F)cc2CCc2ccc(OCC(O)CO)cc21 (centres undefined)	–	26.8 µM (active)
Cn1ncc(Cl)c1-c1cc(C(=O)N[C@H](CN)Cc2cccc(F)c2)sc1Cl	–	2.68 µM (active)
CC[N+]1(C/C2=C/CCCCCC2)CCC(NC(=O)C2c3cc(Cl)ccc3Oc3ccc(Cl)cc32)CC1 (centres undefined)	–	0.425 µM (active)
CC1(S(=O)(=O)O)CC(=O)c2ccccc2C1=O (centres undefined)	–	8.49 µM (active)
CN1CC(O)c2cc(N=NC(N)=O)c(O)cc21 (centres undefined)	-3.39% (inactive)	–
Nc1c(CC(=O)O)cccc1C(=O)c1ccccc1	6.08% (inactive)	–
NC(=O)c1nc(Nc2ccccc2)sc1NC(=O)C1CCCCC1	3.16% (inactive)	–
CCCC(CCC)C(N)=O	2.67% (inactive)	–
C=CC(=O)N1CCC(Oc2cc3c(Nc4ccc(Cl)c(Cl)c4F)ncnc3cc2OC)CC1	–	2.68 µM (active)
C=CC(=O)N1CCCC(n2nc(-c3ccc(Oc4ccccc4)cc3)c3c(N)ncnc32)C1 (centres undefined)	–	19 µM (active)
COc1cc2ncnc(Oc3ccc(CC(=O)Nc4cnn(C(C)C)c4)cc3)c2cc1OC	3.33% (inactive)	–
O=C(Nc1cccnn1)N1CCN(c2nccc(-c3ccc(F)c(F)c3)n2)CC1	3.65% [at 115 µM] (inactive)	–
Cc1cc2occ(CN(C)CCN(C)Cc3cn(-c4cccc(C(F)(F)F)c4)c4ccccc34)c(=O)c2cc1C	–	4.77 µM (active)
COC(C)=O	8.99% (inactive)	–
CC(C)NCCCn1c(Sc2cc3c(cc2I)OCO3)nc2c(N)ncnc21	–	0.536 µM (active)
CC(C)(C)c1ccc2c(c1)CC[C@H]2NC(=O)Nc1cccc2[nH]ncc12	1.75% (inactive)	–
O=C(NCCCN1CCC2(CC1)OCc1ccccc12)[C@H]1CCCN1Cc1ccccc1	–	2.13 µM (active)
N#C/C(=C1\Nc2ccccc2S1)c1ccnc(NCCc2cccnc2)n1	–	8.49 µM (active)
Cc1ccc(C)c(NC(=O)[C@@H]2CCCN2S(=O)(=O)c2cccc3cccnc23)c1	–	16.9 µM (active)

Structure (SMILES)	activity change, negative = inhibition	Potency
Cc1ccc(C2(C(=O)N3CCC(n4nc(-c5ccccc5)oc4=O)CC3)CC2)cc1	–	13.5 µM (active)
O=S(O)CO	-0.608% (inactive)	–
COc1ccc(CNc2nc(N(CCO)CCO)nc3c2ncn3C(C)C)cc1	-18.3% (inactive)	–
CN[C@@H]1CCc2[nH]c3ccc(C(N)=O)cc3c2C1	31.9% (inactive)	–
O=C(OCCO)c1ccccc1O	7.48% (inactive)	–
CN(C)CCOc1cc(NS(=O)(=O)c2c(Cl)cc(C(F)(F)F)cc2Cl)ccc1Cl	–	16.9 µM (active)
CCC(=O)O	1.85% (inactive)	–
Cc1cccc(C#Cc2cc(F)cc(C#N)c2)n1	-9.1% (inactive)	–
C#CC(=O)N(c1ccc(OC)cc1OC)C(C(=O)NCC(=O)OCC)c1cccs1 (centres undefined)	–	12 µM (active)
CC(=O)NCc1cccc(OC[C@@H](O)CNCCc2ccc(NS(=O)(=O)c3ccccc3)cc2)c1	–	0.849 µM (active)
CCC(=O)Oc1ccc2c(c1)CC[C@@H]1[C@@H]2CC[C@]2(C)[C@@H](OC(=O)CC)CC[C@@H]12	-14% (inactive)	–
CCCCC(=O)O	-3.25% (inactive)	–
CCCCCCCCCC(=O)O	4.27% (inactive)	–
O=[N+]([O-])c1ccc(Oc2ccc(N=C=S)cc2)cc1	3.33% (inactive)	–
C=CS(=O)(=O)O	7.23% (inactive)	–
Fc1ccc(-c2nc(-c3c(F)cccc3F)[nH]c2-c2ccncc2)cc1	–	2.68 µM (active)
CC1(C)S[C@@H]2[C@H](NC(=O)C(C(=O)Oc3ccc4c(c3)CCC4)c3ccccc3)C(=O)N2[C@H]1C(=O)O (some centres undefined)	2.21% (inactive)	–
O=C1C(c2[nH]c3ccc(S(=O)(=O)O)cc3c2O)=Nc2ccc(S(=O)(=O)O)cc21	-24.5% (inactive)	–
CCOC(=O)[C@H](CCc1ccccc1)N[C@H]1CCCN2CCC[C@@H](C(=O)O)N2C1=O	-0.997% (inactive)	–
